Results reported in the supplement of paper PMC6555819.

Tests used:
Assay in all cases: PBM binding z-score (relative to random genomic background probes); higher = stronger binding; sequences stand for … in GC…GCGATTGACAGCGTAGAATGAAGG
[1] = tested on: FXR:RXRa (NR concentration 270 nM, RXRa partner concentration 90 nM)
Method in brief: (§1)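 Binding z-scores were set against random background probes. The data came from custom Agilent 4×180K protein-binding microarrays carrying double-stranded probes with 34-nt variable regions, incubated 1 h with ligand-free nuclear receptor dimers. Partner-specific antibodies detected binding, and scanned fluorescence was regression-normalized.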

[2] = tested on: LXRa:RXRa (NR concentration 270 nM, RXRa partner concentration 90 nM)
Method in brief: as §1

[3] = tested on: LXRa homodimer (NR concentration 270 nM)
Method in brief: as §1

[4] = tested on: LXRb:RXRa (NR concentration 270 nM, RXRa partner concentration 90 nM)
Method in brief: as §1

[5] = tested on: LXRb homodimer (NR concentration 270 nM)
Method in brief: as §1

[6] = tested on: PPARa:RXRa (NR concentration 270 nM, RXRa partner concentration 90 nM)
Method in brief: as §1

[7] = tested on: PPARg:RXRa (NR concentration 180 nM, RXRa partner concentration 90 nM)
Method in brief: as §1

[8] = tested on: PPARg:RXRa 270nM:90nM, anti-RXR (NR concentration 270 nM, RXRa partner concentration 90 nM)
Method in brief: as §1

[9] = tested on: PPARg:RXRa 30nM:10nM, anti-RXR (NR concentration 30 nM, RXRa partner concentration 10 nM)
Method in brief: as §1

[10] = tested on: PPARg:RXRa 90nM:30nM, anti-RXR (NR concentration 90 nM, RXRa partner concentration 30 nM)
Method in brief: as §1

Row | Sequence | PBM binding z-score [1] | PBM binding z-score [2] | PBM binding z-score [3] | PBM binding z-score [4] | PBM binding z-score [5] | PBM binding z-score [6] | PBM binding z-score [7] | PBM binding z-score [8] | PBM binding z-score [9] | PBM binding z-score [10]
1 | CCTAGCTGGTCAGGAGGTCACACACCGGATATGA | 3.53 | 3.73 | 1.44 | 3.21 | 0.171 | 4.14 | 2.84 | 3.59 | 1.08 | 2.74
2 | CGTCCAAGGTCAATGCTAGGTCAGTCAAAGCATT | 6.9 | 5.33 | 3 | 4.39 | 0.815 | 4.98 | 4 | 4.84 | 1.11 | 3.32
3 | TAGCCTAGGTCATGCGGGCCAGAATAGTGTCGGC | 4.39 | 3.19 | 0.255 | 1.79 | -0.467 | 3.93 | 2.58 | 2.53 | 0.103 | 1.54
4 | ATCTCTCGGTAAGACTCAGTTCAGTGAAGAACGC | 0.549 | 0.674 | 0.845 | 0.602 | 1.47 | 0.3 | -0.175 | 0.19 | 0.114 | 0.251
5 | CGAACGAGGGCATGATTTGATAGCAAATGCCGAT | 0.047 | -0.148 | -0.301 | -0.0288 | -0.66 | 0.783 | 0.992 | 0.441 | 0.141 | 0.0789
6 | CGAACTAGGTCAGAAGAGGACAGTGAAGGATGAT | 1.71 | 1.24 | -0.161 | 0.331 | -0.576 | 3.14 | 5.79 | 4.62 | 2.29 | 4.02
7 | CGAACGAGGGCATGAGATGATAGCAAATGCCGAT | 0.416 | 0.173 | 0.0308 | -0.0144 | -0.705 | 1.22 | 1.5 | 0.73 | 0.325 | 0.278
8 | GATACAGGGTCAGCTAGTGGCCAGAGTATGGAAA | 4.54 | 2.31 | -0.558 | 2.21 | -0.762 | 4.49 | 3.55 | 3.25 | 0.61 | 1.77
9 | CAAACTAGGTCACCGGAAGGTCCAAGTCCGCATG | 4.24 | 3.41 | 0.716 | 2.42 | 0.547 | 5.28 | 8.9 | 7.31 | 5.06 | 7.02
10 | ATCGCTAGGTAAGACTCAGTTCAGTGAAGAACGC | -0.617 | -0.685 | -0.587 | -0.734 | -0.581 | -0.45 | -0.14 | -0.615 | -0.356 | -0.686
11 | ACTAGCAGGCCAAGGGTCACTCCAGATTAGTCCG | 2.22 | 2.79 | 0.477 | 2.39 | -0.313 | 4 | 7.89 | 7.08 | 5.52 | 7.48
12 | CGTCCAAGGTCAGAGAGGTCAGTGAATGCCGAGT | 6.03 | 5.21 | 3 | 4.19 | 0.123 | 4.72 | 3.4 | 4.41 | 0.873 | 3.2
13 | CCTTACGGGTCACTGATAGGTTATAGCATTTGGA | 5.04 | 4.27 | 0.473 | 3.53 | 0.0559 | 5 | 4.57 | 4.4 | 1.47 | 3.36
14 | AATACAGTGTCATCGTAGGCCAGAGTACGCACAG | 0.397 | 1.79 | -0.224 | 0.401 | -0.022 | 0.815 | 1.05 | 0.517 | 0.42 | 0.495
15 | ATATCTAGGTTACATCCGGGTCATTCAGGCTATG | 2.52 | 4.41 | 1.93 | 3.04 | 1.64 | 4.41 | 6 | 5.11 | 2.4 | 4.09
16 | CGTCCAAGGTCGATGCTAGGTCAGTGAAAGCATT | 1.61 | 1.91 | -0.14 | 1.33 | -0.866 | 1.81 | -0.125 | 0.529 | -0.65 | -0.0604
17 | CCTAGCAGGACAGGGTCACTCAAGCATTTCGCTT | 2.28 | 1.99 | -0.28 | 2.4 | -0.799 | 3.41 | 0.993 | 1.68 | -0.413 | 0.404
18 | CCGACTGGGGCAAAGGTTACCATCCTCAGTACGA | 1.66 | 1.25 | -0.21 | 1.79 | -0.941 | 5.49 | 10.9 | 9.37 | 8.35 | 10.1
19 | TCGAGTAGGTTAGTCGGGGCATTTAGCCAACATA | 0.338 | 0.346 | -0.167 | 0.722 | -0.677 | 0.819 | -0.0847 | 0.976 | 1.17 | 1.04
20 | CCTAATTGGTCAGGAGGTCACACACCGGATATGA | 3.74 | 3.59 | 2.27 | 3.64 | 1.07 | 4.42 | 3.88 | 4.51 | 2.08 | 4.16
21 | CCTACTGGGCCATCAGGTAATTGATATCAACGTT | -0.165 | -0.235 | -0.14 | -0.089 | -0.373 | 0.452 | 1.15 | 1.85 | 0.313 | 1.17
22 | TGTCATAGTTCAAAGGTAACGTAAGTATCCACAC | 4.03 | 4.22 | 1.04 | 2.89 | 0.786 | 4.17 | 5.59 | 5.56 | 2.89 | 4.8
23 | GGAACGAGGGCATTCGAGGTGATAGCATGGCGAT | 1.32 | 3.38 | -0.432 | 0.556 | -0.578 | 2 | 1.28 | 0.75 | 0.0745 | 0.494
24 | GCAGCTAGGTCAACTGATGGTCAGCTAAAGCTCG | 3.76 | 2.29 | -0.24 | 1.56 | -0.578 | 3.37 | 2.48 | 3.01 | 0.457 | 1.89
